Inconclusive results are not listed. Active and inactive are the calls of the source. Calls come from the whole dose curve; as a rule, active = well fitted inhibition curve with a large enough effect; inconclusive = small, poorly fitted or top-dose-only effect; inactive = no such curve, though single readings can be large or run the other way.
Each compound was assayed against N-terminal Xaa-Pro-Lys N-methyltransferase 1 (Homo sapiens) (UniProt Q9BV86) (assay: qHTS Assay for Inhibitors of N-terminal methyltransferase 1 (NTMT1): ThioGlo3 Assay Confirmatory Screen, Round 1.). Details: NTMT1 SAHH-coupled ThioGlo3 fluorescence, 30 min; series mostly up to 56.8 µM; activity change, negative = inhibition: at the top concentration.
Procedure, shortened: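 Human NTMT1 at 125 nM was preincubated 1 min at room temperature with compounds at various concentrations or 1 uM RCC1-6 control. Substrate mix (100 uM SAM, 10 uM SAHH, 15 uM ThioGlo3) was added, and fluorescence (Ex 340/Em 450 nm) was read at start and after 30 min, normalized to background.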
Note: nearly all actives have a fitted effect of over 80% in size.
Potency is the fitted concentration of half-maximal effect.
Throughout, for activity change, negative = inhibition: 0% is about no effect.

N-terminal Xaa-Pro-Lys N-methyltransferase 1 (Homo sapiens), sequence (Q9BV86 whole entry, looked up): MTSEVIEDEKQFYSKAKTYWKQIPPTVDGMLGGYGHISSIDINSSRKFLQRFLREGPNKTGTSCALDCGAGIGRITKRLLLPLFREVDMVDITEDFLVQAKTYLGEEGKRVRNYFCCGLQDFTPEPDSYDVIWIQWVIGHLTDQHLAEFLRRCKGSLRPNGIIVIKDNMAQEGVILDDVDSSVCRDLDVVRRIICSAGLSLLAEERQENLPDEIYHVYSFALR

Potency, active:
COc1cc2nc(N3CCN(C)CC3)nc(N3CCN(C(C)=O)CC3)c2cc1OC 21.5 µM, Nc1ncnc2c1ncn2[C@@H]1O[C@H](CO)C(O)[C@H]1O (stereo not given in full) 1.36 µM, COc1cc2c(NC3CCN(C(C)C)CC3)nc(N3CCCN(CC4CCCCC4)CC3)nc2cc1OCCCN1CCCC1 24.1 µM, COc1cc2c(NC3CCN(C(C)C)CC3)nc(N3CCCN(C)CC3)nc2cc1OCCOCCN(C)C 24.1 µM, C=CCNc1nc(NC2CCN(C)CC2)c2cc(OC)c(OC)cc2n1 27.1 µM, CCN(CC)CCCOc1cc2nc(N3CCCN(C)CC3)nc(NC3CCN(C)CC3)c2cc1OC 24.1 µM, COc1cc2c(NC3CCN(C)CC3)nc(N3CCCN(C)CC3)nc2cc1OCCOCCN(C)C 24.1 µM, COc1cc2c(NC3CCN(C)CC3)nc(N3CCCN(C)CC3)nc2cc1OCCOCCN1CCCC1 27.1 µM, COc1cc2c(NC3CCN(C)CC3)nc(N3CCCN(C)CC3)nc2cc1OCCCCN(C)C 24.1 µM, Nc1nc(=S)c2ncn([C@@H]3O[C@H](CO)[C@@H](O)[C@H]3O)c2[nH]1 18.8 µM, COc1cc2nc(N3CCN(C)CC3)nc(NC3CCCC3)c2cc1OC 24.1 µM, COc1cc2c(NC3CCN(C)CC3)nc(N3CCCN(C)CC3)nc2cc1OCCCN1CCOCC1 24.1 µM, COc1cc2c(NC3CCN(CC4CCCCC4)CC3)nc(N3CCCCCC3)nc2cc1OCCOCCN(C)C 27.1 µM, [N-]=[N+]=Nc1nc2c(N)ncnc2n1C1OC(CO)C(O)C1O (stereo not given) 21.5 µM, COc1cc2nc(N3CCN(C)CC3)nc(NC(C)C)c2cc1OC 21.5 µM, COc1cc2nc(N3CCN(C)CC3)nc(NCCCN(C)C)c2cc1OC 27.1 µM, OCC1OC(n2cnc3c(=S)nc[nH]c32)C(O)C1O (stereo not given) 13.6 µM, CCC(CC)n1ccc2c(C(=O)NCc3c(C)cc(C)[nH]c3=O)cc(C#N)cc21 15.2 µM, COc1cc2c(NC3CCN(C(C)C)CC3)nc(N3CCCCCC3)nc2cc1OCCCN1CCCC1 21.5 µM, CCN(CC)c1nc(NC2CCN(C)CC2)c2cc(OC)c(OC)cc2n1 27.1 µM, COc1cc2c(NC3CCN(C)CC3)nc(N3CCCCC3)nc2cc1OCCOCCN1CCCC1 27.1 µM

Activity change, negative = inhibition, inactive:
NC(=S)c1ccc[n+]([C@@H]2O[C@@H](COP(=O)([O-])OP(=O)(O)OC[C@H]3O[C@@H](n4cnc5c(N)ncnc54)[C@H](OP(=O)(O)O)[C@@H]3O)C(O)C2O)c1 (stereo not given in full) 9.18%, Nc1ncnc2c1ncn2[C@@H]1O[C@H](COP(=O)(O)O)[C@@H](O)[C@@H]1O 13.1% [at 27.4 µM], CCNC(=O)[C@H]1O[C@H](n2cnc3c(N)nc(NCCc4ccc(CCC(=O)O)cc4)nc32)[C@@H](O)[C@@H]1O -29.2%, OC[C@H]1O[C@H](n2cnc3c(NC4CCCC4)nc(Cl)nc32)[C@@H](O)[C@@H]1O -26.2%, OC[C@H]1O[C@@H](n2cnc3c(Nc4ccccc4)ncnc32)[C@H](O)[C@@H]1O 3.01%, Nc1nc(Cl)nc2c1ncn2[C@@H]1O[C@H](CO)[C@H](O)[C@H]1O -11.3%, Nc1ncnc2c1ncn2[C@@H]1O[C@@H](CO)[C@H](O)[C@H]1O -16.7%, Nc1ncnc2c1ncn2[C@@H]1O[C@H](COP(=O)(O)OP(=O)(O)OP(=O)(O)O)[C@@H](O)[C@H]1O -14.1%, Nc1ncnc2c1ncn2C1OC(COP(=O)(O)O)C(O)C1O (stereo not given) -21.2%, OC[C@H]1O[C@@H](n2cnc3c(N[C@H]4C[C@H]5CC[C@@H]4C5)ncnc32)[C@H](O)[C@@H]1O -20.2%, OC[C@H]1O[C@@H](n2cnc3c(NC4CCCCC4)ncnc32)[C@H](O)[C@@H]1O -3.43%, COc1cc2nc(N3CC[C@H](N(C)C)C3)nc(NC3CC3)c2cc1OC 15.8%, COc1cc2c(NC3CCN(C)CC3)nc(N3CCCCC3)nc2cc1OCCCN(C)C 1400%, CSc1ncnc2c1ncn2C1OC(CO)C(O)C1O (stereo not given) 10.2%
